Experimental data: PubChem BioAssay (NCATS)
Results filed as inconclusive are left out. A number with no mark means an inactive call. The call rests on the fitted dose curve; in most records, active means well fitted cell-killing curve with a large enough effect; inconclusive means small, poorly fitted or top-dose-only effect, or effect the other way; inactive means flat fitted curve, though single readings scatter.

The compounds below were run on Hek293T (assay: Primary qHTS to identify gynecologic anti-cancer compounds using libraries of approved drugs and bioactive compounds (AID 1345084; further: nearly all actives have a fitted effect of over 55% in size)). Conditions: Gynecologic cancer cell panel viability, ATPlite luminescence, 48 h, control line for the selectivity index; series mostly up to 57.5 µM; activity change, negative = cytotoxicity: at the top concentration.
Procedure, shortened: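 Measured: luminescence after ATPlite addition (15 min, RT). Exposure: 48 h, 37 C, 5% CO2.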
On the % scale 0 is the no-effect control and ±100 the full control effect.

| Compound | activity change, negative = cytotoxicity |
| --- | --- |
| OC[C@H]1O[C@@H](OC(CCCCc2ccc(O)cc2)CCc2ccc(O)cc2)[C@H](O[C@@H]2OC[C@](O)(CO)[C@H]2O)[C@@H](O)[C@@H]1O (some centres undefined) | 0.745% [at 25.3 µM] |
| C=C(C)[C@H]1C[C@@H](O)C(=C)CC[C@@H](O)C(=C)[C@@H](O)C1 | 2.39% |
| CN1C(=O)c2ccccc2NC(=O)[C@]12O[C@@H]2c1cccc(O)c1 | 7.75% |
| C=C1C(=O)O[C@H]2[C@H]1[C@@H](OC(=O)C(C)CO)C[C@@]1(C)[C@H](O)CCC(=O)[C@H]21 (some centres undefined) | -7.79% [at 38.5 µM] |
| N[C@@H](CC(=O)N1CCn2c(nnc2C(F)(F)F)C1)Cc1[nH]nc2c(F)c(F)ccc12 | -1.6% |
| CC1=CC(=O)CC(C)(C)C1(O)CCC(C)O (centres undefined) | -0.251% |
| O=C(O)Cc1nn(Cc2nc3cc(C(F)(F)F)ccc3s2)c(=O)c2nccnc12 | -3.24% |
| CCOC(=O)[C@H](CCc1ccccc1)CC1(C(=O)N[C@H]2CCc3ccccc3N(CC(=O)O)C2=O)CCCC1 | 2.56% |
| COc1cc(/C=C/C(=O)OC2[C@H](O)CC(O)(C(=O)O)C[C@H]2O)ccc1O (some centres undefined) | 13.5% [at 38.5 µM] |
| Cn1ccnc1CCOC(c1cc2nccc(C(=O)O)c2[nH]1)c1ccccc1Cl (centres undefined) | 17.5% |
| C/C=C(\C)C(=O)O[C@H]1[C@H](O)[C@]2(COC(C)=O)[C@H](O)C[C@]3(C)C(=CCC4[C@@]5(C)CC[C@H](O[C@@H]6O[C@H](C(=O)O)[C@@H](O[C@@H]7O[C@H](CO)[C@@H](O)[C@H](O)[C@H]7O)[C@H](O)[C@H]6O[C@@H]6O[C@H](CO)[C@@H](O)[C@H](O)[C@H]6O)[C@](C)(CO)C5CC[C@]43C)[C@@H]2CC1(C)C (some centres undefined) | 5.9% [at 11.6 µM] |
| CC1=CCC2C(C)(CO)CCCC2(CO)C1CO (centres undefined) | 1.78% |
| COc1cccc2c1CCC[C@H]2CN(C)CCc1ccc2ccoc2c1 | 10.2% |
| COC(=O)CC1(O)C(=O)Nc2ccccc21 (centres undefined) | 18.5% |
| C=C1CCC2C(C)(C)C(O)CCC2(C)C1CCC(C)CCOC(=O)CCC(=O)O (centres undefined) | -17.5% [at 25.3 µM] |
| CC(=O)O[C@H]1C[C@@H]2[C@]3(CC[C@]4(C)[C@@H](C5(C)CCC(C(C)(C)O)O5)[C@@H](O)C[C@@]24C)C[C@@]32CC[C@H](O[C@@H]3OC[C@@H](O)[C@H](O)[C@H]3O)C(C)(C)[C@H]12 (some centres undefined) | -11.3% [at 25.3 µM] |
| CCCCS(=O)(=O)Nc1ncnc(OCCOc2ncc(Br)cn2)c1-c1ccc(Br)cc1 | 9.6% |
| C[C@@H]1O[C@@H](O[C@H]2[C@H](OC(=O)C34CCC(C)(C)CC3C3=CCC5C6(C)CC(O)C(O[C@@H]7O[C@H](CO)[C@@H](O)[C@H](O)[C@H]7O)C(C)(C(=O)O)C6CCC5(C)C3(CO)CC4)O[C@H](C)[C@H](O)[C@@H]2O)[C@H](O)[C@H](O)[C@H]1O[C@@H]1OC[C@@H](O)[C@H](O)[C@H]1O (some centres undefined) | 7.78% [at 11.6 µM] |
| CC1NC(=O)C(Cc2c[nH]c3ccccc23)NC1=O (centres undefined) | -5.16% |
| CC(=O)c1c(O)cc2cccc3c2c1CC(C)(O)O3 (centres undefined) | -0.589% |
| CC(C#N)C(C)O[C@@H]1O[C@H](CO)[C@@H](O)[C@H](O)[C@H]1O (some centres undefined) | 10.7% |
| CC(C)C(=O)O[C@@H]1[C@@H](O)[C@@H](O[C@H]2O[C@H](CO)[C@@H](O)[C@H](O)[C@H]2O)O[C@H](CO)[C@H]1O | 3.17% [at 25.3 µM] |
| COc1ccccc1CC(C(=O)O)N(C)C(=O)c1ccccc1 (centres undefined) | -1.31% [at 38.5 µM] |
| C/C(=C/CO)CC[C@@H]1[C@@]2(C)CCC[C@](C)(C(=O)O)C2CC[C@@]1(C)O (some centres undefined) | 9.48% [at 38.5 µM] |
| COc1cc(C(O)C(CO)Oc2ccc(CCCO[C@@H]3O[C@@H](C)[C@H](O)[C@@H](O)[C@H]3O)cc2OC)ccc1O (some centres undefined) | 5.43% [at 25.3 µM] |
| C[C@@H]1O[C@@H](O[C@H]2[C@H](O[C@H]3[C@H](O[C@H]4CC[C@@]5(C)C(CC[C@]6(C)C5CC=C5[C@@H]7CC(C)(C(=O)O)C[C@@H](O)[C@]7(C)CC[C@]56C)[C@@]4(C)CO)O[C@H](C(=O)O)[C@@H](O)[C@@H]3O)O[C@H](CO)[C@H](O)[C@@H]2O)[C@H](O)[C@H](O)[C@H]1O (some centres undefined) | -2.11% [at 11.6 µM] |
| CC(=O)O[C@H]1[C@H](Oc2ccccc2COC(=O)C2(O)C=CCCC2=O)O[C@H](CO)[C@@H](O)[C@@H]1O (some centres undefined) | 1.89% [at 25.3 µM] |
| NC(=O)[C@H]1CCCCc2c1[nH]c1ccc(Cl)cc21 | 0.0608% [at 25.3 µM] |
| COc1ccc(/C=C/C(=O)O[C@H]2[C@@H]3C=CO[C@@H](O[C@@H]4O[C@H](CO)[C@@H](O)[C@H](O)[C@H]4O)[C@@H]3[C@@]3(CO)O[C@@H]23)cc1O | -1.15% [at 25.3 µM] |
